These results are taken from ChEMBL document CHEMBL3988442, “University of Dundee, Small-Polar-MMV Screening Library” (2021).

Common to all, as to parameters: scale not given: direction of the effect not stated beside the values
Experiment [1] concerns the target Protein translocase subunit SecA (Escherichia coli (strain K12)) (UniProt P10408). The experiment is described as follows: Assay to Identify E. coli SecA ATPase Inhibitors. To be noted: 30 µM. The format is functional.
Experiment [2] concerns the target T1, Ubiquitin-activating enzyme e1, putative (Leishmania donovani (strain BPK282A1)) (UniProt E9BSI1).
T1 sequence (whole entry): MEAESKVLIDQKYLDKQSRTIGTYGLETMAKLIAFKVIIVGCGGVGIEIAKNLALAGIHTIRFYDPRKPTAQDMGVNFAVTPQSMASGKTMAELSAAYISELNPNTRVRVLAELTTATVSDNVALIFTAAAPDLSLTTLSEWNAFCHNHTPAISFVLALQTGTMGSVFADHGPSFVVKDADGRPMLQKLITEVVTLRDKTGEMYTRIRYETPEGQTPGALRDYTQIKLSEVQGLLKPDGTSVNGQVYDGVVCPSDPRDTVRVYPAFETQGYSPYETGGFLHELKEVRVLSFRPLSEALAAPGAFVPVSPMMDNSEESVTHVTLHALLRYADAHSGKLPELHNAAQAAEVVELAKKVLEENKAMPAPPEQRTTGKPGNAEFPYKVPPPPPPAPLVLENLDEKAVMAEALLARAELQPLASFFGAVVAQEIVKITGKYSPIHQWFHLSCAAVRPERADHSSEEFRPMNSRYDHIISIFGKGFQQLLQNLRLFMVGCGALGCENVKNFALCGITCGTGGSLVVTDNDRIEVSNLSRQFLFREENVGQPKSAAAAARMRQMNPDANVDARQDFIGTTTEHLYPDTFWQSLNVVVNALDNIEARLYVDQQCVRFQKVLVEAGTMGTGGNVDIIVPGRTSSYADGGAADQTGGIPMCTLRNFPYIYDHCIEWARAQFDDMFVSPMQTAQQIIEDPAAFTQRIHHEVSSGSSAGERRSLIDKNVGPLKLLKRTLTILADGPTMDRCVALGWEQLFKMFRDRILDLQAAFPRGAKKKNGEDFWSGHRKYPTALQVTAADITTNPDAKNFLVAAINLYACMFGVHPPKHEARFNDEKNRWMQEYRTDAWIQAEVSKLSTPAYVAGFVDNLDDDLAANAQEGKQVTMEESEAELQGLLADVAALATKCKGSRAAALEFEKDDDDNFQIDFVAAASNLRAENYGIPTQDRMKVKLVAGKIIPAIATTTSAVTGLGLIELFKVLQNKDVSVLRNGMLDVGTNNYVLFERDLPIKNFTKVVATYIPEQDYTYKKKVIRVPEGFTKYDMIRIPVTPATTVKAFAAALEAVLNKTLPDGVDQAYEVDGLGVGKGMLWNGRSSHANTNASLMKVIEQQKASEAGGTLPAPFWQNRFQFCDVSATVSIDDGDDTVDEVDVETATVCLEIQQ
The experiment can be described thus: Leishmania donovani Ubiquitin Activating Enzyme (LdE1). It is filed as functional. The conditions noted are these: 30 µM.

Experiment [3] deals with Sialic acid-binding Ig-like lectin 9 (Homo sapiens) (UniProt Q9Y336). The experiment is described as follows: Hs-Siglec9 ALPHAscreen SOP 20170721. To be noted: 10 µM.
Sequence of Sialic acid-binding Ig-like lectin 9 (Homo sapiens) (Q9Y336 whole entry): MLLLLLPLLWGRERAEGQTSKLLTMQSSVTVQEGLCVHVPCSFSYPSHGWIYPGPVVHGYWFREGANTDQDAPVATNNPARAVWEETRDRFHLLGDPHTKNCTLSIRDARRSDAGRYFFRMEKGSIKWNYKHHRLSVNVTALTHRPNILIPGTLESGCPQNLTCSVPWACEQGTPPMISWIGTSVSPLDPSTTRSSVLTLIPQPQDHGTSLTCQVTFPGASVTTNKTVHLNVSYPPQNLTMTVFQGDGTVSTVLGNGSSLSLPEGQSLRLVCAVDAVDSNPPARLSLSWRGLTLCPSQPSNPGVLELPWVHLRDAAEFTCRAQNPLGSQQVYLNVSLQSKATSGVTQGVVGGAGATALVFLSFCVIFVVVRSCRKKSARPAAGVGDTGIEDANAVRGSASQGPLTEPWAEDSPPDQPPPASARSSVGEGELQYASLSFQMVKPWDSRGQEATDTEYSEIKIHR
The test system of another experiment is Trypanosoma cruzi. The experiment can be described thus: Trypanosoma cruzi phosphomannomutase and mannose-1-phosphate guanylyltransferase assay. The format is functional. The conditions noted are these: 10 µM.
Experiment [4] has as its target T2, Arginase-2, mitochondrial (Homo sapiens) (UniProt P78540).
T2 sequence (whole entry): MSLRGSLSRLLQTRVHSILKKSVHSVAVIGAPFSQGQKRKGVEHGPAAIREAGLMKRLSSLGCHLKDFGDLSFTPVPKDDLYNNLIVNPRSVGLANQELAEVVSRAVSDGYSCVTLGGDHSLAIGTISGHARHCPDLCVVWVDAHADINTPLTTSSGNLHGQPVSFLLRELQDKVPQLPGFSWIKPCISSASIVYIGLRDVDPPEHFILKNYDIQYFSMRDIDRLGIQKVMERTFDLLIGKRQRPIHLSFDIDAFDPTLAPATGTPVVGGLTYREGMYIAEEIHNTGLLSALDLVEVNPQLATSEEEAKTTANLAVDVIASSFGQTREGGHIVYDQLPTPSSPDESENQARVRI
The experiment is described as follows: in vitro enzyme assay to detect the production of urea directly proportional to the activity of Arginase II. Note: in the data most compounds retested in dose-response had high values. It is filed as functional. The conditions noted are these: 33.3 µM.

Experiment [5] has as its target T3, Proteasome subunit beta (Trypanosoma cruzi) (UniProt O96673).
T3 sequence (whole entry): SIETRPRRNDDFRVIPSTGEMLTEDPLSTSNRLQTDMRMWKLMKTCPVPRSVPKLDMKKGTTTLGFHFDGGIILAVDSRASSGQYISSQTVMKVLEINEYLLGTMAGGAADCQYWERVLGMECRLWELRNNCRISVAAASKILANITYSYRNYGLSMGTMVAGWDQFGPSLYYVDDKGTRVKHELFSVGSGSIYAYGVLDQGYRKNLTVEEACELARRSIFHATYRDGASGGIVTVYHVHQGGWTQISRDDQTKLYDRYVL
The experiment is described as follows: Trypanosoma cruzi proteasome chymotrypsin-like activity (TcProtChymo) assay. Note: in the data most compounds retested in dose-response had high values. It is filed as functional. The conditions noted are these: 9.37 µM.

The species entered for the next experiment is Homo sapiens. The experiment can be described thus: To identify inhibition of the IFN signalling (Jak-Stat) pathway via expression of an eGFP reporter gene under the control of an IFN-stimulated response element (ISRE) containing MxA promoter. It is filed as functional. The conditions noted are these: 30 µM.
Experiment [6] deals with T4, Tyrosyl-tRNA synthetase, putative (Trypanosoma cruzi (strain CL Brener)) (UniProt Q4DSP6).
T4 sequence (whole entry): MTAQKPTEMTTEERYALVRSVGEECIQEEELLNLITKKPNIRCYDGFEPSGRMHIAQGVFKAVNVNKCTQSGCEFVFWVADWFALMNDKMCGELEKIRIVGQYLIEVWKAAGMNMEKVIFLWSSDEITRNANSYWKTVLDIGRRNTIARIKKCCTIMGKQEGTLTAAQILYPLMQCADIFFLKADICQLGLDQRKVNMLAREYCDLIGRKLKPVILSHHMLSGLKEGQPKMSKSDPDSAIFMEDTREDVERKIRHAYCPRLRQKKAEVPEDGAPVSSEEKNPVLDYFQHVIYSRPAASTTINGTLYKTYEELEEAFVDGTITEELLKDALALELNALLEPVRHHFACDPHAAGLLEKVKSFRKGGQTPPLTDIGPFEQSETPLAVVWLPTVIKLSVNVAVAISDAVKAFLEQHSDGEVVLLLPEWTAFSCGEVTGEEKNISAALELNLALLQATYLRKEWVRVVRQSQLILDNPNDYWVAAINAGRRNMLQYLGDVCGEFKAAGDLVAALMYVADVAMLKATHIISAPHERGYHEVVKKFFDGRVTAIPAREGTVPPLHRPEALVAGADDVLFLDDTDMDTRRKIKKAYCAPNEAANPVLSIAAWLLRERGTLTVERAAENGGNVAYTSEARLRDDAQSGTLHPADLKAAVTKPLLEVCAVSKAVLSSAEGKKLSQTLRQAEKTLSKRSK
The experiment is described as follows: Trypanosoma cruzi tyrosyl tRNA synthetase (TcYRS) _High Tyrosine SOP. Note: in the data most compounds retested in dose-response had high values. To be noted: 30 µM. It is filed as functional.

Experiment [7] has as its target T4, Tyrosyl-tRNA synthetase, putative (Trypanosoma cruzi (strain CL Brener)). The experiment can be described thus: Trypanosoma cruzi tyrosyl tRNA synthetase (TcYRS) SOP. The format is functional. The conditions noted are these: 30 µM.
Experiment [8] deals with Chromo domain-containing protein 1 (Saccharomyces cerevisiae (strain ATCC 204508 / S288c) (Baker's yeast)) (UniProt P32657). The experiment can be described thus: ScCHD-1 Enzyme Inhibition Assay. Note: in the data most compounds retested in dose-response had high values. The format is functional. To be noted: 30 µM.
Sequence of Chromo domain-containing protein 1 (Saccharomyces cerevisiae (strain ATCC 204508 / S288c) (Baker's yeast)) (P32657 whole entry, the tested form may be a part): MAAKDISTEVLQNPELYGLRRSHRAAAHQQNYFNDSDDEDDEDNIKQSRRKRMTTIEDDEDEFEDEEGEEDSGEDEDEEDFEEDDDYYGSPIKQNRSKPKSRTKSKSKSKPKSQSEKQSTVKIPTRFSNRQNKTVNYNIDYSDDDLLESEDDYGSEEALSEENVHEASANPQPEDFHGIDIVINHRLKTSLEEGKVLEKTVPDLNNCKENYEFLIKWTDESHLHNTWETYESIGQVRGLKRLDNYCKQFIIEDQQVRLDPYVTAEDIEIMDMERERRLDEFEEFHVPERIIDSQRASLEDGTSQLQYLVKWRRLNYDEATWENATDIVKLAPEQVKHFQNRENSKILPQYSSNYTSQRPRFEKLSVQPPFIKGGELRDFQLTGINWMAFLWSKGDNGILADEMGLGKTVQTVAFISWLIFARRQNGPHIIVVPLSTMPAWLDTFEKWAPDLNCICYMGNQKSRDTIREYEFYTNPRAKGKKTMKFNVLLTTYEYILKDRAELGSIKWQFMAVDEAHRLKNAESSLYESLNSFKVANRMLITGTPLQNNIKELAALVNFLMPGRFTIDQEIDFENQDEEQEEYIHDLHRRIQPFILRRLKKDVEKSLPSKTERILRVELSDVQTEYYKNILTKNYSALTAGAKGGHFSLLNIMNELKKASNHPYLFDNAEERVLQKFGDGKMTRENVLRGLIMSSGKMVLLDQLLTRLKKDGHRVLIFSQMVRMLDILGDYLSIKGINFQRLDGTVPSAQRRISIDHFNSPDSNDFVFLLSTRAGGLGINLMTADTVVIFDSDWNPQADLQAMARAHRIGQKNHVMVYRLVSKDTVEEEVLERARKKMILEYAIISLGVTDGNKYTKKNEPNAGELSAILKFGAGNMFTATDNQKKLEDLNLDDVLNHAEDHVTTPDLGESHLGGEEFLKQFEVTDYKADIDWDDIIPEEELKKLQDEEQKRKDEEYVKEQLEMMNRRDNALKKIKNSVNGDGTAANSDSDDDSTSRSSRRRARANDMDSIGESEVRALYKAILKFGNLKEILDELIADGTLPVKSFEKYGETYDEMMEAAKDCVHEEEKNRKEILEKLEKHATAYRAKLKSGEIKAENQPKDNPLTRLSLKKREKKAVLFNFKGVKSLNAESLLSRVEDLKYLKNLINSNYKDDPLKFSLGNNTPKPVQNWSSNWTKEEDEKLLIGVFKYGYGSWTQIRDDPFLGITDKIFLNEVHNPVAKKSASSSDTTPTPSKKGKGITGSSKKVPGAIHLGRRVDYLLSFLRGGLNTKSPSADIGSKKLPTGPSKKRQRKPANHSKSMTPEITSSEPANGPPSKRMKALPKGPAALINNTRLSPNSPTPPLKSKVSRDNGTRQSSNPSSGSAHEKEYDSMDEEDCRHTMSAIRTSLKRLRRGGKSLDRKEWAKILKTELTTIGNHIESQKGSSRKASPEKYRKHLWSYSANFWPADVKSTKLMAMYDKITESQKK

For some assays here: Results with a measured potency or affinity are listed apart.

Sequence of Protein translocase subunit SecA (Escherichia coli (strain K12)) (P10408 whole entry): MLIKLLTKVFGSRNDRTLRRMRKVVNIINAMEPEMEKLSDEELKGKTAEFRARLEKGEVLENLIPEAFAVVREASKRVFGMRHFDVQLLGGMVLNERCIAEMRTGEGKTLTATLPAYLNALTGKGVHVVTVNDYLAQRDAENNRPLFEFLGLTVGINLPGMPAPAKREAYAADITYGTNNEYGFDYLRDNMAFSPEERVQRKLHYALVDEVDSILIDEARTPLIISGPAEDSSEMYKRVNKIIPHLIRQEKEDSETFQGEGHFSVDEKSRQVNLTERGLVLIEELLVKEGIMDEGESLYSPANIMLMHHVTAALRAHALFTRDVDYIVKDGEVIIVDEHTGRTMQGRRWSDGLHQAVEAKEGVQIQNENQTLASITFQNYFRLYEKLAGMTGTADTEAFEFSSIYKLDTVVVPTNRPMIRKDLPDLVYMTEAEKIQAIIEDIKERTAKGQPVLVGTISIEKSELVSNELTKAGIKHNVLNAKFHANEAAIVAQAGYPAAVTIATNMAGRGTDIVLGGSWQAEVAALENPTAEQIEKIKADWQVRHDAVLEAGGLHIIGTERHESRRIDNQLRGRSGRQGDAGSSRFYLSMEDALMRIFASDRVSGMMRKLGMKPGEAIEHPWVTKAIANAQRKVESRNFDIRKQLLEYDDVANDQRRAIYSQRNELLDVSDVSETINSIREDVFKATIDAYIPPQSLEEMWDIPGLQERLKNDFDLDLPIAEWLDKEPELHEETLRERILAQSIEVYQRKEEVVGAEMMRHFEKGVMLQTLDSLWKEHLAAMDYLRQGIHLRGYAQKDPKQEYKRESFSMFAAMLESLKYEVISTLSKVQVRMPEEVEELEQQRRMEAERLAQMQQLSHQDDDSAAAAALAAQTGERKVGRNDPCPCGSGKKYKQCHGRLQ

`CC(C)c1nc(C2CCCN(Cc3nnc(C4CC4)o3)C2)no1` (stereo not given): the Percent Effect in [1] was 3.18%; in experiment [2], -2.67%; in [3], 5.21%; in the experiment on Trypanosoma cruzi, 0%; in experiment [4], 4.88%; in [5], 0.933%. Further, the Percent Effect in the experiment filed under Homo sapiens was 4.85%; in experiment [6], -1.58%; in experiment [7], -2.56%; in experiment [8] it was -1.26%.

As for `O=C(Cc1cccs1)N1CC[C@H]2[C@@H]1CCC(=O)N2c1cccnc1`, the Percent Effect in experiment [1] is -2.81%; in experiment [2], 29.9%; in [3], -3.71%; in the experiment with Trypanosoma cruzi it was -1.31%; in experiment [4] it was 1.37%; in experiment [5] it was 16.1%. In addition, the Percent Effect in the experiment filed under Homo sapiens was -2.71%; in experiment [6] it was 3.87%; in experiment [7], 7.5%; in experiment [8], -11%.

As to `O=C(NCC1CCOC1)c1ccc(OCC(F)(F)F)nc1` (stereo not given), the Percent Effect in experiment [1] was -1.32%; in experiment [2], 12.8%; in [3], 9.89%; with Trypanosoma cruzi, -4.98%; in [4], 2.46%; in experiment [5] it was 6.91%. The Percent Effect was 25.9% in the experiment listed under Homo sapiens, 3.35% in experiment [6], 10.8% in [7] and -2.44% in [8].

For `O=C(Cn1cccnc1=O)NCCc1ccc2c(c1)OCCO2`, the Percent Effect in [1] is -2.08%; in experiment [2] it was 16%; in experiment [3], -6.16%; in the experiment on Trypanosoma cruzi it was -5.22%; in [4] it was 1.77%; in experiment [5], 18.9%. Besides, the Percent Effect was 9.16% in the experiment listed under Homo sapiens, 1.58% in [6], 7.69% in [7] and -8.6% in experiment [8].

As to `CNc1cccc(C2CCCN(C(C)=O)C2)n1` (stereo not given), the Percent Effect in [1] is 1.36%; in [2], 6.67%; in experiment [3] it was -7.25%; in the experiment on Trypanosoma cruzi it was -6.71%; in [4] it was 3.98%; in experiment [5], 14.1%. For the same compound, the Percent Effect in the experiment filed under Homo sapiens is 17.4%; in [6] it was 1.06%; in experiment [7] it was 5%; in [8], -14.4%.

As to `Cc1cc(N2CCC(Cc3ccccc3)CC2)nc(-c2ccncc2)n1`, the Percent Effect in [1] was -1.61%; in experiment [2], -15.6%; in experiment [3] it was 11%; in the experiment with Trypanosoma cruzi it was 14.4%; in experiment [4] it was -6.76%; in experiment [5], -5.44%. For the same compound, the Percent Effect in the experiment listed under Homo sapiens was -2.83%; in [6], 18.6%; in [7], 7.06%; in experiment [8], 4.27%.

In the case of `CC(C)n1[nH]c(=O)c2c1NC(=O)CC2c1cccnc1` (stereo not given), the Percent Effect in experiment [1] is 0.982%; in experiment [2] it was 13.5%; in experiment [3] it was 1.14%; with Trypanosoma cruzi, 0.873%; in [4] it was 1.75%; in experiment [5], 18.7%. Besides, the Percent Effect was 23.6% in the experiment filed under Homo sapiens, 3.72% in experiment [6], 19.5% in [7] and -3.39% in experiment [8].

As for `O=C(NCCc1ccccc1)C1CCCN(c2ccc3nncn3n2)C1` (stereo not given), the Percent Effect in experiment [1] was -3.44%; in [2], 2.7%; in experiment [3], -1.4%; in the experiment on Trypanosoma cruzi, -8.05%; in experiment [4] it was 1.75%; in [5] it was 17.6%. Also, the Percent Effect in the experiment filed under Homo sapiens is -5.46%; in [6], 5.85%; in experiment [7], 7.32%; in experiment [8], -3.81%.

Consider `Cc1nc(COc2ccc(CNCC3CN(C)CCO3)cc2)cs1` (stereo not given), for which the Percent Effect was -3.51% in experiment [1]; 2.6% in experiment [2]; 0.562% in [3]; -3.73% in the experiment on Trypanosoma cruzi; 3.07% in experiment [4]; 3.16% in [5]. For the same compound, the Percent Effect in the experiment listed under Homo sapiens is 18.8%; in experiment [6], -0.98%; in experiment [7], -2.35%; in experiment [8] it was -1.69%.

For the compound `CN1CC(=O)N(c2ccsc2)CC12CCN(C(=O)c1ccccc1)C2` (stereo not given), the Percent Effect in experiment [1] was -4.65%; in experiment [2], 11.7%; in experiment [3] it was -6.87%; in the experiment with Trypanosoma cruzi, -3.99%; in [4] it was 3.64%; in experiment [5] it was 12.6%. The Percent Effect in the experiment listed under Homo sapiens is -10.9%; in experiment [6] it was 5.79%; in [7], 7.69%; in experiment [8] it was 1.01%.

In the case of `COc1ccccc1CC(=O)N1CC[C@@]2(CCCO2)[C@@H](OC)C1`, the Percent Effect in experiment [1] is -3.82%; in [2], 4%; in [3] it was -4.43%; in the experiment on Trypanosoma cruzi, -3.35%; in experiment [4] it was -9.29%; in experiment [5] it was 6.4%. Further, the Percent Effect in the experiment listed under Homo sapiens is 14.4%; in [6], -1.06%; in experiment [7] it was 5%; in experiment [8], -24.2%.
